Test results: PubChem BioAssay (Tox21)
“And” between values parts separate entries of the source, which are not always exact repeats. Equal entries are not always repeated. Records with an inconclusive call do not appear. Where a structure was tested more than once in an assay, its records may differ in their call. The source made the active and inactive calls. Unless noted, calls come from the whole dose curve; as a rule, active = well fitted curve in the direction sought with a large enough effect in the repeat runs; inconclusive = weak or mixed curves; inactive = no such curve, though single readings can be large; an effect the other way counts as inactive or inconclusive.

Experiments:
[1] = molecular target: Estrogen receptor beta (Homo sapiens) (UniProt Q92731); assay: qHTS assay to identify small molecule agonists of the estrogen receptor beta (ER-beta) signaling pathway (AID 1259377; active = well fitted activation curve with a large enough effect in the signal ratio in the repeat runs, not every such curve was filed as active; the % refers to the signal ratio)
Sequence of Estrogen receptor beta (Homo sapiens) (Q92731 whole entry, looked up): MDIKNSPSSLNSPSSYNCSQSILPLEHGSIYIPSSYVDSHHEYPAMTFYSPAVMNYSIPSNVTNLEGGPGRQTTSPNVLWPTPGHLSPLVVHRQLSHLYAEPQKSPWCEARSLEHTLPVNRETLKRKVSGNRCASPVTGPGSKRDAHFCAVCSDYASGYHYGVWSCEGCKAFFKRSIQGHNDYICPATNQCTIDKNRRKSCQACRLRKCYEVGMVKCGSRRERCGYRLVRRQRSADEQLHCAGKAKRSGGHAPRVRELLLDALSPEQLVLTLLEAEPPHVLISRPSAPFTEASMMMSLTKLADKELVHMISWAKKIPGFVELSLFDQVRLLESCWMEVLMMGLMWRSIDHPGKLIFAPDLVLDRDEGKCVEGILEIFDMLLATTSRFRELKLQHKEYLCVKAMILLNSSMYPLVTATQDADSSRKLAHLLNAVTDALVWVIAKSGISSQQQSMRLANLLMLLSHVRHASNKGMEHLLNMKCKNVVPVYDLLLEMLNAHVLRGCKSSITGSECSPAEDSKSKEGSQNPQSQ
Method in brief: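 Beta-lactamase reporter readout: fluorescence of LiveBLAzer B/G FRET substrate after 2 h at room temperature, following 16 h compound treatment of ER-beta-UAS-bla HEK293T cells at 37C in 2% charcoal-stripped FBS medium.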

[2] = molecular target: Estrogen receptor beta (Homo sapiens) (UniProt Q92731); assay: qHTS assay to identify small molecule antagonists of the estrogen receptor beta (ER-beta) signaling pathway (AID 1259378; active = well fitted inhibition curve with a large enough effect in the signal ratio in the repeat runs, not every such curve was filed as active; the % refers to the signal ratio)
Method in brief: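 ER-beta-UAS-bla HEK293T cells in 2% charcoal-stripped FBS medium treated with compound plus 1nM final 17-beta-estradiol for 16 hr at 37C. Beta-lactamase reporter read by FRET substrate fluorescence after 2 hours at room temperature.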

[3] = qHTS assay to identify small molecule agonists of the androgen receptor (AR) signaling pathway in the presence of an antagonist - cell viability counter screen (AID 1259379); note: nearly all actives have a fitted effect of over 25% in size; note: potency is the fitted concentration of half-maximal effect
Method in brief: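 Fluorescence from CellTiter-Fluor, added after 15 hr and read 1 hr later, gave cell viability. Cells were MDA-kb2 exposed to compounds (15 concentrations) in the presence of 3.0uM nilutamide at 37C, 0% CO2.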

[4] = qHTS assay to identify small molecule agonists of the estrogen receptor beta (ER-beta) signaling pathway - cell viability counter screen (AID 1259380); note: nearly all actives have a fitted effect of over 30% in size; note: potency is the fitted concentration of half-maximal effect
Method in brief: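 Same-well viability counter screen. Cells: ER-beta-UAS-bla HEK293T, plated 6 hr before compound, in 2% charcoal-stripped FBS. Compound exposure 16 hr, 37C; viability by CellTiter-Glo luminescence after 30 min at room temperature.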

[5] = qHTS assay to identify small molecule agonists or antagonists of the thyroid stimulating hormone receptor (TSHR) signaling pathway - wild type cell line counter screen (AID 1259384; calls by dose curve)
Method in brief: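 Wild-type Hek293 cells, 800/well, 18 h at 37C, then compound with Ro20-1724 for 30 min RT. cAMP by HTRF (cAMP-d2/anti-cAMP cryptate), 1 h RT, fluorescence read. 15 concentrations, triplicates.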

[6] = molecular target: Thyrotropin receptor (Homo sapiens) (UniProt P16473); assay: qHTS assay to identify small molecule antagonists of the thyroid stimulating hormone receptor (TSHR) signaling pathway (AID 1259385; calls by dose curve; note: nearly all actives have a fitted effect of over 20% in size; note: potency is the fitted concentration of half-maximal effect)
Sequence of Thyrotropin receptor (Homo sapiens) (P16473 whole entry, looked up): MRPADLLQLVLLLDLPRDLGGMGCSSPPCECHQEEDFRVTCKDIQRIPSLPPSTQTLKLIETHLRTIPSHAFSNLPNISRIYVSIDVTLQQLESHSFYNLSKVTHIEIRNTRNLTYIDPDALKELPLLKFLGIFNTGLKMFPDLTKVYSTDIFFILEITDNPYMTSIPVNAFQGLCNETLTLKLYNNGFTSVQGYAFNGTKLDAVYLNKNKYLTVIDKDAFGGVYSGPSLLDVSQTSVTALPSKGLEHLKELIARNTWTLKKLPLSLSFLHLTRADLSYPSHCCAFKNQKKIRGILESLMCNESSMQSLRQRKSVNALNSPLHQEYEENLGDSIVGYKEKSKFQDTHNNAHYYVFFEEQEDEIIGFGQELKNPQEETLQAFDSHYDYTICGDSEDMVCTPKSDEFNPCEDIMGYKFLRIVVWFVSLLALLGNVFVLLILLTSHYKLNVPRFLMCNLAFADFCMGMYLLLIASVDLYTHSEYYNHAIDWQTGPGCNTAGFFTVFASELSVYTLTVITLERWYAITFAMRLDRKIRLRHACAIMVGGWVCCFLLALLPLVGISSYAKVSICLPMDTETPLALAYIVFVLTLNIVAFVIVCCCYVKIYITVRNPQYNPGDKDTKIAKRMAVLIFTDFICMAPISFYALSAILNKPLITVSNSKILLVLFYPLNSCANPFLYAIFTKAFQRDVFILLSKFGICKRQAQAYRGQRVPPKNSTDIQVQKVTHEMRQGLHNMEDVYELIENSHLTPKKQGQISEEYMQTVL
Method in brief: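 TSHR-HEK293 cells (800/well) plated 18 h, then compounds with Ro20-1724 and TSH at 1.5 ng/mL final, 30 min at room temperature. cAMP quantified by HTRF (cAMP-d2/anti-cAMP-cryptate, 1 h); 15 concentrations in triplicate.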

[7] = qHTS assay to identify small molecule agonists of the estrogen receptor alpha (ER-alpha) signaling pathway in the presence of an antagonist - cell viability counter screen (AID 1259386);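 note: cells exposed to compounds for 22 h at 37 °C before the viability read; nearly all actives have a fitted effect of over 30% in size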; note: potency is the fitted concentration of half-maximal effect
Method in brief: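 Cells are starved of estrogens for 5 days in charcoal-stripped serum, seeded for 24hr and co-treated with ICI-182,780 (10.0nM final) and test compounds. After 22hr at 37C, viability is read as CellTiter-Fluor fluorescence.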

[8] = molecular target: Progesterone receptor (Homo sapiens) (UniProt P06401); assay: qHTS assay to identify small molecule agonists of the progesterone receptor (PR) signaling pathway (AID 1346784; calls by dose curve; note: nearly all actives have a fitted effect of over 30% in size)
Sequence of Progesterone receptor (Homo sapiens) (P06401 whole entry, looked up): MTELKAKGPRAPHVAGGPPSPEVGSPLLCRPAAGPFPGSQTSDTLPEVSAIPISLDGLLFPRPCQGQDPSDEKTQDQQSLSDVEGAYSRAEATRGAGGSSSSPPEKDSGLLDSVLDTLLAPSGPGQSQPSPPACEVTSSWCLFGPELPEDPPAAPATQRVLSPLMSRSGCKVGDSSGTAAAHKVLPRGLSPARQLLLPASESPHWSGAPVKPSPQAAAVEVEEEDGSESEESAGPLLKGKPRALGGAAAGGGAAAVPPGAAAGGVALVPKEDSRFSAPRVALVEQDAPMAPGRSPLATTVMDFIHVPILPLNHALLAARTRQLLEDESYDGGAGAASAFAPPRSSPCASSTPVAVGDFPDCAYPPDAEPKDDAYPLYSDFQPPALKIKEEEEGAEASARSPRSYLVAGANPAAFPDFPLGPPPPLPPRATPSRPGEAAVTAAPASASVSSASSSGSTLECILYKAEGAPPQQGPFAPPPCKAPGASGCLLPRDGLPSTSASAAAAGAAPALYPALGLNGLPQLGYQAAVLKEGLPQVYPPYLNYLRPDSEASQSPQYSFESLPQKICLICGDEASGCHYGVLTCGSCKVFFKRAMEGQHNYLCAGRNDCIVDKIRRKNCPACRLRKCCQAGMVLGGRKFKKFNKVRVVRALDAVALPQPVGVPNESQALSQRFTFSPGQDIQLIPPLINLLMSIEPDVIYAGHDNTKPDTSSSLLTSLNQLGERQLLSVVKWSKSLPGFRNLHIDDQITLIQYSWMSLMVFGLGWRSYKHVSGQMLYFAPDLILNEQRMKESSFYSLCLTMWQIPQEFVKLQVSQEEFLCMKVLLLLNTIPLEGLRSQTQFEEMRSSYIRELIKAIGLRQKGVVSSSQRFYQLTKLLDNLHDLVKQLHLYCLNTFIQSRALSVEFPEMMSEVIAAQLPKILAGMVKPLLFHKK
Method in brief: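 HEK 293T PR-UAS-bla reporter cells, 2% charcoal-stripped FBS; 6 hr settle at 37C/5% CO2, compound (DMSO) 16 hr, LiveBLAzer B/G FRET substrate 2 hr RT, fluorescence intensity read.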

[9] = molecular target: Progesterone receptor (Homo sapiens) (UniProt P06401); assay: qHTS assay to identify small molecule antagonists of the progesterone receptor (PR) signaling pathway (AID 1346795; active = well fitted inhibition curve with a large enough effect in the signal ratio in the repeat runs, not every such curve was filed as active; the % refers to the signal ratio; note: potency is the fitted concentration of half-maximal effect)
Method in brief: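 Beta-lactamase reporter, HEK293T PR-UAS-bla line; 2% charcoal-stripped FBS; 6 hr pre-incubation, 37C/5% CO2. Compound + R5020 1 nM final, 16 hr. LiveBLAzer B/G FRET substrate, 2 hr RT; fluorescence intensity read.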

[10] = qHTS assay to identify small molecule agonists of the progesterone receptor (PR) signaling pathway - cell viability counter screen (AID 1346799; calls by dose curve; note: nearly all actives have a fitted effect of over 45% in size; note: potency is the fitted concentration of half-maximal effect)
Method in brief: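 HEK293T PR-UAS-bla, 3,000 cells/well, 2% charcoal-stripped FBS; 6 h settle, compound 16 h at 37C/5% CO2; LiveBLAzer 2 h RT, then CellTiter-Glo 30 min RT, luminescence read.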

[11] = qHTS assay to identify small molecule antagonists of the TGF-beta/Smad signaling pathway - cell viability counter screen (AID 1346824); note: nearly all actives have a fitted effect of over 50% in size; note: potency is the fitted concentration of half-maximal effect
Method in brief: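 SBE-bla HEK 293T cells, incubated overnight, then compound plus 0.25 ng/mL TGF-beta1 (stock added) for 5 hr at 37 C. Viability was read in the same wells by CellTiter-Glo luminescence after 30 min at room temperature.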

[12] = qHTS assay to identify small molecule agonists of the TGF-beta/Smad signaling pathway - cell viability counter screen (AID 1346829); note: nearly all actives have a fitted effect of over 45% in size; note: potency is the fitted concentration of half-maximal effect
Method in brief: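 In parallel with the Smad reporter read, viability of HEK 293T cells stably carrying SBE-bla is quantified by ATP luminescence following 5 hr compound treatment.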

[13] = qHTS assay to identify small molecule agonists of the TGF-beta/Smad signaling pathway (AID 1346859; active = well fitted activation curve with a large enough effect in the signal ratio in the repeat runs, not every such curve was filed as active; the % refers to the signal ratio; note: series mostly up to about 77 µM)
Method in brief: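 Read-out: fluorescence at 460 and 530 nm (405 nm excitation) after a 2 hr room-temperature incubation with beta-lactamase FRET substrate. SBE-bla HEK 293T cells had been treated with test compounds for 5 hr at 37 C.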

[14] = molecular target: Thyrotropin-releasing hormone receptor (Homo sapiens) (UniProt P34981); assay: qHTS assay to identify small molecule antagonists of the thyrotropin-releasing hormone receptor (TRHR) signaling pathway (AID 1346877; active = well fitted inhibition curve with a large enough effect in the repeat runs, not every such curve was filed as active; note: series mostly up to about 51 µM)
Sequence of Thyrotropin-releasing hormone receptor (Homo sapiens) (P34981 whole entry, looked up): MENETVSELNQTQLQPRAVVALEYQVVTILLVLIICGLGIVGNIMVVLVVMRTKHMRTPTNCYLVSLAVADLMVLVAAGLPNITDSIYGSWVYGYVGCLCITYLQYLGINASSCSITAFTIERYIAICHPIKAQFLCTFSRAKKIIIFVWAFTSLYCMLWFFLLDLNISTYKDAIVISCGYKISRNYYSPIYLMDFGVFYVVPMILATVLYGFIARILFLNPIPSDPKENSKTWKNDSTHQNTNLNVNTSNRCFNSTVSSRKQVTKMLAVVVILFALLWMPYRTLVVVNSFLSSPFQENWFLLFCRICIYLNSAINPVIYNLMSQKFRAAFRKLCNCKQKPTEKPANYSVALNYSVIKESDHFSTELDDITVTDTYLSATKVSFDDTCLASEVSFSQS
Method in brief: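 Cells (TRHR-HEK293) are plated and kept 18 h at 37 °C/5% CO2. A calcium-sensitive dye is added for 2 h, compound follows for 5 min at room temperature, and TRH is then given at 1 nM final.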

[15] = molecular target: Thyrotropin-releasing hormone receptor (Homo sapiens) (UniProt P34981); assay: qHTS assay to identify small molecule agonists of the thyrotropin-releasing hormone receptor (TRHR) signaling pathway (AID 1346891; calls by dose curve;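 note: HEK293 cells expressing TRHR with calcium dye readout; series mostly up to about 58 µM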)
Method in brief: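 HEK293/TRHR cells, 1500 per well, 18 h 37 °C; Ca dye 2 h 37 °C; pin-tool compound addition (agonist mode); kinetic fluorescence 3 min, 1 s reads; 15 concentrations, triplicate.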

[16] = Human pregnane X receptor (PXR) small molecule agonists, qHTS cell viability counter screen (AID 1346977); note: nearly all actives have a fitted effect of over 50% in size; note: potency is the fitted concentration of half-maximal effect
Method in brief: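 Fluorescence read-out (CellTiter-Fluor) of viability in PXR-Luc HepG2 cells, multiplexed with the luciferase agonist read. Compounds in DMSO added after 5hr plating; 24hr total exposure at 37C, 5% CO2.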

[17] = molecular target: Androgen receptor (Homo sapiens) (UniProt P10275); assay: qHTS assay to identify small molecule agonists of the androgen receptor (AR) signaling pathway in the presence of an antagonist (AID 1259381; calls by dose curve; note: nearly all actives have a fitted effect of over 15% in size)
Sequence of Androgen receptor (Homo sapiens) (P10275 whole entry, looked up): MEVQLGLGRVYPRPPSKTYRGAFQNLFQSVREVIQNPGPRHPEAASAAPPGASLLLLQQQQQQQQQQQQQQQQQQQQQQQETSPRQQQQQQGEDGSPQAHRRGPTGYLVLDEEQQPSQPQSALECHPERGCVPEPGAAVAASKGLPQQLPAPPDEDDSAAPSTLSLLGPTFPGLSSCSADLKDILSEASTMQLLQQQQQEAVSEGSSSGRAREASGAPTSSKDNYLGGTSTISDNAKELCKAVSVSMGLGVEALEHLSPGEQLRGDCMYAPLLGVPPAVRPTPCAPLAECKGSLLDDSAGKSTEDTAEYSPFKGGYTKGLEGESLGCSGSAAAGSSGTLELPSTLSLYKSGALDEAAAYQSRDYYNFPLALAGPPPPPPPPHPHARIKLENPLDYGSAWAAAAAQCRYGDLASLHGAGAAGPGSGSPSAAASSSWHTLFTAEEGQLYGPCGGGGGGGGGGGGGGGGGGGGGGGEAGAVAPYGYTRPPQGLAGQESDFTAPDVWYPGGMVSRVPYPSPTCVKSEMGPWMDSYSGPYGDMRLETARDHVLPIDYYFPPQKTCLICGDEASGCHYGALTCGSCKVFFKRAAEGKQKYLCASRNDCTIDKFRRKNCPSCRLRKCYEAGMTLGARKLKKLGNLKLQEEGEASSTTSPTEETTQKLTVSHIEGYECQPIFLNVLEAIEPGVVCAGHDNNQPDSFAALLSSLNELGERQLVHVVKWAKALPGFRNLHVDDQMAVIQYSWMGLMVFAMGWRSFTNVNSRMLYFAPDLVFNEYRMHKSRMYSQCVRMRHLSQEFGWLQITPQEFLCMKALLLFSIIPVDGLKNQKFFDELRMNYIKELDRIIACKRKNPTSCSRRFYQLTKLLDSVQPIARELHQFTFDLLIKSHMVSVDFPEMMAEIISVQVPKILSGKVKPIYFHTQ
Method in brief: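 Cells are MDA-kb2 (human breast carcinoma, MMTV-luc, AR/GR responsive). Nilutamide is present at 3.0uM final throughout; compounds are added at 15 concentrations and incubated 16hr at 37C before ONE-Glo luminescence detection.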

[18] = qHTS assay to identify small molecule antagonists of the estrogen receptor beta (ER-beta) signaling pathway - cell viability counter screen (AID 1259382); note: nearly all actives have a fitted effect of over 55% in size; note: potency is the fitted concentration of half-maximal effect
Method in brief: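 Following a 6 hr plating period, HEK293T cells carrying a UAS-driven beta-lactamase reporter under ER-beta control received compounds and 1nM E2 (final). After 16 hr at 37C and 2 hr substrate loading, CellTiter-Glo luminescence indicated viability.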

[19] = qHTS assay to identify small molecule antagonists of the progesterone receptor (PR) signaling pathway - cell viability counter screen (AID 1346798); note: series mostly up to about 92 µM; nearly all actives have a fitted effect of over 50% in size
Method in brief: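 Luminescence readout (CellTiter-Glo, 30 min, RT) of viability in PR-UAS-bla HEK293T cells exposed to compound and R5020 agonist for 16 hr at 37C, 5% CO2; run in the same wells as the beta-lactamase reporter read.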

[20] = molecular target: Estrogen receptor (Homo sapiens) (UniProt P03372); assay: qHTS assay to identify small molecule agonists of the estrogen receptor alpha (ER-alpha) signaling pathway in the presence of an antagonist (AID 1259383; calls by dose curve; note: top concentration of the series differs between compounds; nearly all actives have a fitted effect of over 15% in size)
Sequence of Estrogen receptor (Homo sapiens) (P03372 whole entry, looked up): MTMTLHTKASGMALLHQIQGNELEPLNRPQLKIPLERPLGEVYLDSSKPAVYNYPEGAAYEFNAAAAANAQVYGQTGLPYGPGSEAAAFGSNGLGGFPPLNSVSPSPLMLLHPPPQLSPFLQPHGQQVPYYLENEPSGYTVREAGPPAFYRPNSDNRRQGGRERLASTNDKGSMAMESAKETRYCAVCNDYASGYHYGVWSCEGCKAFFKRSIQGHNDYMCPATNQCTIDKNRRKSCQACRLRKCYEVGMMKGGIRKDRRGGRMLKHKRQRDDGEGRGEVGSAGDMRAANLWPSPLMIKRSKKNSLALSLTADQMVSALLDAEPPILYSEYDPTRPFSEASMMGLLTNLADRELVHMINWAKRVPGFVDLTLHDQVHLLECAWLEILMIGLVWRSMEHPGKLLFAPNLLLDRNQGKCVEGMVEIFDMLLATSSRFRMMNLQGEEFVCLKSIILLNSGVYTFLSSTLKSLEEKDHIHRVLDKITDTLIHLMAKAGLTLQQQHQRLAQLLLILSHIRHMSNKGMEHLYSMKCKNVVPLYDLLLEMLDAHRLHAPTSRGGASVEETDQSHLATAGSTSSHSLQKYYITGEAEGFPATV
Method in brief: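 Cells are hormone-deprived for 5 days (charcoal-stripped FBS, no phenol red), plated for 24hr, spiked with 10.0nM ICI-182,780, then dosed at 15 concentrations. After 22hr at 37C, ONE-Glo luminescence reports ERE-luciferase activity.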

Measured: Potency

N#CC(c1ccccc1)c1ccccc1
inactive: [1] | [2] | [3] | [4] | [5] | [6] | [7] | [8] | [9] | [10] | [11] | [12] | [13] | [14] | [15] | [16]

Oc1ccc(Cl)cc1Cc1ccccc1
70.8 µM (active) and inactive: [16]
inactive: [2] | [3] | [17] | [5] | [7] | [8] | [19] | [11] | [12] | [13] | [14] | [15]
inactive and 55.1 µM (active): [6]
active: [4] 54.5 µM and 27.6 µM | [18] 48.6 µM and 52.1 µM | [9] 7.7 µM and 10.6 µM

CC(C)CON=O
inactive: [1] | [2] | [3] | [4] | [20] | [5] | [6] | [7] | [8] | [9] | [19] | [10] | [11] | [12] | [13] | [16]

CC(C)=CC1C(C(=O)OCc2cccc(Oc3ccccc3)c2)C1(C)C (stereo not given)
inactive: [1] | [2] | [3] | [4] | [20] | [5] | [6] | [7] | [9] | [10] | [11] | [12] | [13] | [14] | [15] | [16]

CCC[CH2][Sn]([Cl])([Cl])[CH2]CCC
inactive: [1] | [20] | [14] | [15]
active: [3] 552 nM and 1.09 µM | [4] 981 nM and 1.54 µM | [18] 1.39 µM and 1.54 µM | [7] 1.96 µM and 2.17 µM | [9] 196 nM | [10] 1.1 µM and 1.37 µM | [11] 8.82 µM and 13.8 µM | [12] 7.01 µM and 15.5 µM | [16] 501 nM and 1.37 µM

CN(C)c1ccccc1
inactive: [1] | [2] | [3] | [4] | [5] | [6] | [7] | [9] | [19] | [10] | [11] | [12] | [13] | [14] | [15] | [16]

CNC(=O)Oc1cccc2c1OC(C)(C)C2
inactive: [2] | [3] | [4] | [17] | [18] | [20] | [5] | [6] | [7] | [8] | [9] | [19] | [10] | [11] | [12] | [13] | [14] | [15] | [16]

Nc1ccc2ccccc2c1
inactive: [2] | [3] | [4] | [18] | [20] | [7] | [8] | [9] | [10] | [11] | [12] | [13] | [14] | [15] | [16]

O=[N+]([O-])c1ccc(Nc2ccccc2)cc1
inactive: [1] | [4] | [18] | [20] | [5] | [6] | [8] | [19] | [11] | [12] | [13] | [14] | [15]
active: [3] 30.9 µM and 30.6 µM | [7] 27.5 µM and 27.3 µM | [16] 39.8 µM and 48.6 µM

CCNCC
inactive: [1] | [2] | [3] | [4] | [5] | [6] | [7] | [9] | [19] | [10] | [11] | [12] | [13] | [14] | [15] | [16]

NC(=O)CN1CCCC1=O
inactive: [1] | [2] | [3] | [4] | [18] | [7] | [8] | [9] | [10] | [11] | [12] | [13] | [14] | [15] | [16]
